# “And” between values parts separate entries of the source, which are not always exact repeats. Identical values can stand only once. Inconclusive results are not listed. The source made the active and inactive calls. Unless noted, the call rests on the fitted dose curve; in most records, active means well fitted curve in either direction with a large enough effect (not every such curve was filed as active); inconclusive means small, poorly fitted or top-dose-only effect, or another doubt; inactive means flat fitted curve, though single readings scatter.
# Columns and labels:
# [1] = target: Lysosomal acid glucosylceramidase (Homo sapiens) (UniProt P04062); assay: Glucocerebrosidase-p2 (AID 348; in the data active means potency below about 10 µM; further: potency means the concentration at half of the fitted maximal effect); settings: purified GBA, blue fluorogenic substrate, 40 min
# Chain of Lysosomal acid glucosylceramidase (Homo sapiens) (P04062 whole entry, looked up): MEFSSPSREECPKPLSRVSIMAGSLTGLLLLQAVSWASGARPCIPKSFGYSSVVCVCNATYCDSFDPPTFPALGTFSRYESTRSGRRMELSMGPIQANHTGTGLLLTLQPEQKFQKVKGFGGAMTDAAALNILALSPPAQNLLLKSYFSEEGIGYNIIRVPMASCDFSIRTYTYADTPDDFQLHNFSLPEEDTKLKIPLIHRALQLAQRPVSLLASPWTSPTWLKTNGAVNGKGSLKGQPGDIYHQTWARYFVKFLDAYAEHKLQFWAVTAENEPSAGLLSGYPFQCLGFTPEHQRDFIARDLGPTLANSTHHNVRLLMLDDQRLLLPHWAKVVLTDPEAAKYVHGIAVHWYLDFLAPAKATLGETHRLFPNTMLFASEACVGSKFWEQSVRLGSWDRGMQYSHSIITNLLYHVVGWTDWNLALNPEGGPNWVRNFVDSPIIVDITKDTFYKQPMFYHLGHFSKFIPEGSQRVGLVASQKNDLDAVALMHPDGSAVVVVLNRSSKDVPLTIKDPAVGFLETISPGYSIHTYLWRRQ
# In short: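 Compounds titrated from 0.6 nM upwards against 0.2 nM enzyme in pH 5.9 citric acid/KH2PO4, taurocholate, tween-20; blue fluorogenic substrate 80 uM, 40 min room temperature, stopped and read Ex 365/Em 440 for AC50.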
# [2] = AP1 Signaling Pathway (AID 357); settings: ME-180 AP-1-bla reporter, EGF-induced, beta-lactamase ratio, 5 h; further: on the % scale 0 is the no-effect control and ±100 the full control effect
# In short: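 ME-180 cells with beta-lactamase reporter under AP-1 response element, stimulated with EC50 EGF; compounds tested in titration series, 5 h at 37 °C. CCF4 substrate added 2.5 h at room temperature; 460/530 nm emission ratio gave %activity and AC50.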
# [3] = target: Cytochrome P450 1A2 (Homo sapiens) (UniProt P05177); assay: p450-cyp1a2 (AID 410; calls by dose curve; further: potency means the concentration at half of the fitted maximal effect); settings: recombinant CYP1A2, luciferin-ME demethylation, luminescence; series mostly up to 57 µM
# Chain of Cytochrome P450 1A2 (Homo sapiens) (P05177 whole entry, looked up): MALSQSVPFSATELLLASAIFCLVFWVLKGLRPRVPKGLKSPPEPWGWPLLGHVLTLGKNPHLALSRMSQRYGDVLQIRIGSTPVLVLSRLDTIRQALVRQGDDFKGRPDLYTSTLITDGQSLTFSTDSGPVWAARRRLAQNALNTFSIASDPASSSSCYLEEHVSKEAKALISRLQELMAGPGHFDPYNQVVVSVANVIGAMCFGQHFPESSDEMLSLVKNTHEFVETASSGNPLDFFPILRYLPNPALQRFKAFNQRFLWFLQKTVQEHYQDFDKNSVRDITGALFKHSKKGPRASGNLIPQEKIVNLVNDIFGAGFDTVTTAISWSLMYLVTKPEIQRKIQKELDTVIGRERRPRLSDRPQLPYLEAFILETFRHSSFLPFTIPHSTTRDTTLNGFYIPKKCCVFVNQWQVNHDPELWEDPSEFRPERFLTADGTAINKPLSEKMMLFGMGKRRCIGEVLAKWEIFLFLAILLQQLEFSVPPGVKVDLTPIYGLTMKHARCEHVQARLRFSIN
# In short: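 Human CYP1A2 (20nM) demethylated Luciferin-ME at its Km (100uM) in 100mM KPO4. After 10 min compound preincubation, NADPH regeneration ran the reaction 60 min at room temperature. Luciferin was read by luminescence, normalized to 57 uM furafylline.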
# [4] = NFAT Signaling Pathway (AID 444); settings: Jurkat NFAT-bla M1, carbachol, beta-lactamase ratio, 5 h; at 7.69 µM (top of the series) unless noted;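 further: carbachol stimulus at about its EC50 of 1 µM final; on the % scale 0 is the no-effect control and ±100 the full control effect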
# In short: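 Jurkat cells carrying an NFAT-driven β-lactamase reporter and co-transfected muscarinic M1 receptor were treated with compound plus carbachol (1 uM final, an EC50 level) for 5 h at 37 °C. CCF4 loading followed for 1 h at RT; 460/530 nm ratio gave %activity.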
# [5] = Stat Signaling Pathway (AID 446); settings: ME-180 (cervical carcinoma) SIE beta-lactamase reporter, IL-6 stimulated, 5 h;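 further: ME-180 cervical cancer cells given 40 pM IL-6 alongside compound; SIE-controlled beta-lactamase reporter measured as 460/530 nm FRET emission ratio; on the % scale 0 is the no-effect control and ±100 the full control effect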
# In short: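 IL-6/STAT signaling read in ME-180 cells via an SIE beta-lactamase reporter. Stimulus was 40 pM IL-6 (its AC50) for 5 hrs, so both activation and inhibition register.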
# [6] = target: Glucocorticoid receptor (Homo sapiens) (UniProt P04150); assay: GR-GFP Redistribution (AID 450;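 active means compounds whose dose series gives a full or clear partial fitted curve of increased nuclear translocation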; further: potency means the concentration at half of the fitted maximal effect); settings: U2OS GR-GFP nuclear translocation, laser cytometry, 2 h
# Chain of Glucocorticoid receptor (Homo sapiens) (P04150 whole entry, looked up, the tested form may be a part): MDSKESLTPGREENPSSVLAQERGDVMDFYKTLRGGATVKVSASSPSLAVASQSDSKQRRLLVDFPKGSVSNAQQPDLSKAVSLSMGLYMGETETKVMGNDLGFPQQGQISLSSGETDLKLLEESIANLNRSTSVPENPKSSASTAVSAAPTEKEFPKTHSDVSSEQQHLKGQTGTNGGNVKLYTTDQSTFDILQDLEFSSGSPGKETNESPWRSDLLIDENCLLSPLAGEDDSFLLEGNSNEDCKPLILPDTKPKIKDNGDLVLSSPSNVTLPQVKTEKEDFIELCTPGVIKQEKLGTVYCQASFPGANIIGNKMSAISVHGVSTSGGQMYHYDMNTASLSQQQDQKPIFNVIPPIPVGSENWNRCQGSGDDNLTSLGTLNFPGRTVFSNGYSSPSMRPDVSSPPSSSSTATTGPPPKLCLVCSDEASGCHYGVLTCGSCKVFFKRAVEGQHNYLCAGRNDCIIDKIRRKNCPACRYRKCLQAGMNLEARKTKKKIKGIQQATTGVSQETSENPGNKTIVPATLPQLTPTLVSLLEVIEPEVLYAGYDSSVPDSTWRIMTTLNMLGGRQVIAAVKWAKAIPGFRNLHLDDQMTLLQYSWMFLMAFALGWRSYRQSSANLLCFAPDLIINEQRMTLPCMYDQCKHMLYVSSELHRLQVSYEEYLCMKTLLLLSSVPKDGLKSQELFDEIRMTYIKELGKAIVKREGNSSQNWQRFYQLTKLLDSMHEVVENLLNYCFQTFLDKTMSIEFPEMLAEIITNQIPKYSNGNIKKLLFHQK
# [7] = target: Glucocorticoid receptor (Homo sapiens) (UniProt P04150); assay: GR-EFC Redistribution (AID 451; calls by dose curve; further: potency means the concentration at half of the fitted maximal effect); settings: CHO-K1 GR-EFC translocation, beta-gal luminescence, 2 h
# In short: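 CHO-K1 cells stably expressing nuclear-localized β-gal enzyme acceptor and GR fused C-terminally to the enzyme donor fragment; ligand-driven nuclear translocation restores β-gal by complementation. Compounds titrated up to 46 uM final, 2 h at 37 °C; luminescence read.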
# [8] = target: Mitogen-activated protein kinase 10 (Mus musculus) (UniProt Q61831); assay: JNK3 AlphaScreen Assay (AID 530); settings: JNK3 lysate, c-Jun phosphorylation; series mostly up to 57.1 µM;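 further: kinase came from lysate of stimulated human HepG2 cells; signal reports phosphorylation of biotinylated GST-cJun 1-79 at Ser73 with 10 µM ATP; on the % scale 0 is the no-effect control and ±100 the full control effect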
# In short: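 JNK3 came from HepG2 lysates pre-activated with IL-1beta and TNF-alpha and phosphorylated biotinylated GST-cJun (1-79) at 10 uM ATP, pH 7.6, room temperature. Compounds were titrated. AlphaScreen signal used anti-phospho-cJun (Ser73) antibody.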
# [9] = target: 3',5'-cyclic-AMP phosphodiesterase 4B (Homo sapiens) (UniProt Q07343); assay: qHTS Assay for Inhibitors of PDE-IV (AID 607; active means well fitted activation curve with a large enough effect in the main read-out, with a control signal flat, not every such curve was filed as active; further: % of control where 0% means no effect); settings: HEK293 ACTOne CNG channel cells, membrane potential fluorescence; series mostly up to 22.9 µM
# Chain of 3',5'-cyclic-AMP phosphodiesterase 4B (Homo sapiens) (Q07343 whole entry, looked up): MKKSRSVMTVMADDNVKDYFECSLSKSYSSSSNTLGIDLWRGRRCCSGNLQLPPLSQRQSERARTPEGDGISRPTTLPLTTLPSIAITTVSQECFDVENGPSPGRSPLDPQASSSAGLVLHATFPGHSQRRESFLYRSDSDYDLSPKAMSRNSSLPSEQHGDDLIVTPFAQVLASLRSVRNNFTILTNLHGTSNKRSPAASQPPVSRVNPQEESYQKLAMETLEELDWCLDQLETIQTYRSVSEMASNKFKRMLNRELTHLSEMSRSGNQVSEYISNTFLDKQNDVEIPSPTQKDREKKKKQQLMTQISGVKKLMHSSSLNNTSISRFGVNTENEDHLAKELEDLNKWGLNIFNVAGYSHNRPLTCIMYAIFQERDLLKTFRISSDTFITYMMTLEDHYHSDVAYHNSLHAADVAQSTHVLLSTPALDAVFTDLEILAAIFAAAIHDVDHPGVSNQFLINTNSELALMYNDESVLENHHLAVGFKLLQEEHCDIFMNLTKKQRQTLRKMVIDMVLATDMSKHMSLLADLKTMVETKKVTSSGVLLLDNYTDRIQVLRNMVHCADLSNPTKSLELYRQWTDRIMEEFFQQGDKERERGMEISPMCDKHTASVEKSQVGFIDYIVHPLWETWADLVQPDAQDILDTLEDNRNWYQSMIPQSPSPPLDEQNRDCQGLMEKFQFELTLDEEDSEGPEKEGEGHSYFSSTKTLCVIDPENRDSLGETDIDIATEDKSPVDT
# In short: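 Live HEK293 cells with a modified cyclic nucleotide-gated (CNG) channel report intracellular cAMP via membrane-potential dye fluorescence (ex 535/em 590 nm). Endogenous PDE-IV was targeted. Compounds were tested at up to 22.9 uM final; RO 20-1724 100 uM served as control.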
# [10] = qHTS Assay for Lipid Storage Modulators (AID 1519; calls by dose curve); settings: Drosophila S3 cells, BODIPY lipid droplet/cell ratio, laser cytometry, cells loaded with oleic acid
# In short: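 Cells seeded at 5,000 per well were treated with compounds over a concentration series and loaded with oleic acid (400 uM, as added). Lipid droplet fluorescence (488 nm excitation, 500-530 nm channel) was read by laser-scanning cytometry and normalized to 20 uM Triacsin C.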
# [11] = target: Cytochrome P450 3A4 (Homo sapiens) (UniProt P08684); assay: qHTS Assay for Activators of Cytochrome P450 3A4 (AID 885; active means well fitted curve in the direction sought with a large enough effect; an effect the other way counts as inactive or inconclusive; further: nearly all actives have a fitted effect of over 65% in size); settings: recombinant CYP3A4, Luciferin-PPXE luminescence, 60 min; series mostly up to 57.1 µM
# Chain of Cytochrome P450 3A4 (Homo sapiens) (P08684 whole entry, looked up): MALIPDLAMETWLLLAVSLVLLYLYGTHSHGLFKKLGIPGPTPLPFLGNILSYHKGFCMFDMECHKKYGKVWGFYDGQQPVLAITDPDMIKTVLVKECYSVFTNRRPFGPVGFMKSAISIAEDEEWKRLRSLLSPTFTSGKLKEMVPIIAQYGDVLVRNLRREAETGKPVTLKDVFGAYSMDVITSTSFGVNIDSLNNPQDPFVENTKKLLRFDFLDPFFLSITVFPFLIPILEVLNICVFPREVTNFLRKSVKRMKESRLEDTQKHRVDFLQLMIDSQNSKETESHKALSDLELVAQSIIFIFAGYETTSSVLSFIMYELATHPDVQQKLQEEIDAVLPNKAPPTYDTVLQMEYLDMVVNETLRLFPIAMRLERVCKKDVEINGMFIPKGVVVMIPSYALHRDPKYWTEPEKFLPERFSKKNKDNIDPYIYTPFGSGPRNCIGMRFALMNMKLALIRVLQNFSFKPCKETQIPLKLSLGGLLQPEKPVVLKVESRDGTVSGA
# In short: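 Quantitative HTS format: compounds preincubated with 20nM human CYP3A4 and Luciferin-PPXE substrate at KM, reaction started by NADPH regeneration, stopped after 60 min, luciferase luminescence read 20 min later.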
# [12] = Confirmation and Secondary Assay for Modulators of Hemoglobin Beta Chain Splicing at IVS2 654 locus (AID 910; active means well fitted curve in the direction sought with a large enough effect; an effect the other way counts as inactive or inconclusive;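 further: per-well total GFP intensity by laser scanning cytometry after 2-day treatment; % of control where 0% means no effect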); settings: HeLa EGFP-654 splicing reporter, GFP fluorescence, 48 h; series mostly up to 38.3 µM
# In short: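 HeLa cells stably carrying EGFP interrupted by mutant beta-globin IVS2-654 intron (CMV-driven) were treated with compound for 2 days at 37C; corrected splicing was scored as total peak GFP intensity per well (488 nm excitation, 500-520 nm emission).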
# [13] = Confirmation and Secondary Assay for Modulators of Hemoglobin Beta Chain Splicing at IVS2 705 locus (AID 930; active means well fitted curve in the direction sought with a large enough effect; an effect the other way counts as inactive or inconclusive;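 further: HeLa cells stably expressing the EGFP-705 splicing reporter; GFP fluorescence per well restored by corrected splicing of the IVS2-705 intron in EGFP; % of control where 0% means no effect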); settings: HeLa EGFP-705 splicing reporter, GFP fluorescence, 48 h; series mostly up to 38.3 µM
# In short: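 Per-well GFP, captured at 1 x 8 µm resolution with 488 nm excitation, served as the read-out for HeLa EGFP-705 cells incubated 2 days with test compound versus DMSO.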
# [14] = target: Ubiquitin carboxyl-terminal hydrolase 1 (Homo sapiens) (UniProt O94782); assay: Inhibitors of USP1/UAF1: Pilot qHTS (AID 504865; active means well fitted curve in the direction sought with a large enough effect; an effect the other way counts as inactive or inconclusive;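 further: rhodamine fluorescence freed from ubiquitin-rhodamine substrate followed over time; top concentration of the series differs between compounds; on the % scale 0 is the no-effect control and ±100 the full control effect; nearly all actives have a fitted effect of over 35% in size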); settings: purified USP1/UAF1, Ub-rhodamine cleavage fluorescence; series mostly up to 54.9 µM
# Chain of Ubiquitin carboxyl-terminal hydrolase 1 (Homo sapiens) (O94782 whole entry, looked up): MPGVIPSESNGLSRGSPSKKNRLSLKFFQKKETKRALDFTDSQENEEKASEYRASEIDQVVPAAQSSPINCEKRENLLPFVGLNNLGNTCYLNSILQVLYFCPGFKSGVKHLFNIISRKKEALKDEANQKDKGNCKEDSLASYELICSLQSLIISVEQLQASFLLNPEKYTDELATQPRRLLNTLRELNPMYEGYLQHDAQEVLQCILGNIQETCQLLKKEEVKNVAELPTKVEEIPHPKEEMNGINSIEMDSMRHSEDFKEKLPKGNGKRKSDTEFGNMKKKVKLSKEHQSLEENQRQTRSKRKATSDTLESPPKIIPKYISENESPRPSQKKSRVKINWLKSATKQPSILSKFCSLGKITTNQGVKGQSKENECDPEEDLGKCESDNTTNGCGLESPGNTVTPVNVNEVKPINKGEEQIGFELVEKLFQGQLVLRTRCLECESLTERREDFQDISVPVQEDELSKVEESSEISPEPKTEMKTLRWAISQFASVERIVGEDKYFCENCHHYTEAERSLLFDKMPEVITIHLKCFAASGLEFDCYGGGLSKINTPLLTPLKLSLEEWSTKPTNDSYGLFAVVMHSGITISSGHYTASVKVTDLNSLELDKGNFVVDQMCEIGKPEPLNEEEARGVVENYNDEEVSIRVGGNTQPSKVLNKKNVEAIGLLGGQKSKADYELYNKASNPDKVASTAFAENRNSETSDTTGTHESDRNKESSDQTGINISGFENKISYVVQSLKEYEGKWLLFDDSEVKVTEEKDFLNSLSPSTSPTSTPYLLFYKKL
# In short: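 USP1/UAF1 complex (1nM) preincubated with compound 15 min at room temperature, then Ub-Rho substrate (150nM final) added. Fluorescence read kinetically at 480/540 nm, 6 reads every 60 seconds. Buffer: 50mM HEPES pH 7.8, 0.5mM EDTA, 0.1 mg/ml BSA, 1mM TCEP, 0.01% Tween-20.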
# [15] = target: Cytochrome P450 3A4 (Homo sapiens) (UniProt P08684); assay: qHTS Assay for Inhibitors and Substrates of Cytochrome P450 3A4 (AID 884; active means well fitted curve in the direction sought with a large enough effect; an effect the other way counts as inactive or inconclusive; further: potency means the concentration at half of the fitted maximal effect; nearly all actives have a fitted effect of over 50% in size); settings: recombinant CYP3A4, Luciferin-PPXE luminescence; series mostly up to 57.1 µM
# In short: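 20 nM human CYP3A4 with 25 uM Luciferin-PPXE (at KM) in 200 mM KPO4, preincubated 10 min with compound; NADPH regeneration started a 60 min RT reaction. Luciferin detected by luminescence, normalized to 57 uM ketoconazole as full inhibition.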
# [16] = qHTS profiling for inhibitors of Plasmodium falciparum proliferation (AID 504749; active means well fitted curve in the direction sought with a large enough effect; an effect the other way counts as inactive or inconclusive;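 further: 0% = DMSO vehicle and full inhibition = artemisinin control; nearly all actives have a fitted effect of over 60% in size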); settings: P. falciparum in erythrocytes, SYBR Green DNA, 72 h, at 28.7 µM (top of the series)
# In short: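 P. falciparum-infected erythrocytes (0.3% parasitemia, 2.5% hematocrit final) were exposed to compounds for 72 h at 37 C in 5% CO2, then lysed with SYBR Green buffer overnight at room temperature; parasite DNA fluorescence was normalized to artemisinin and DMSO controls.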
# [17] = target: Cytochrome P450 2C19 (Homo sapiens) (UniProt P33261); assay: qHTS Assay for Inhibitors and Substrates of Cytochrome P450 2C19 (AID 899; active means well fitted curve in the direction sought with a large enough effect; an effect the other way counts as inactive or inconclusive; further: potency means the concentration at half of the fitted maximal effect; nearly all actives have a fitted effect of over 60% in size); settings: recombinant CYP2C19, luciferin-H EGE luminescence; series mostly up to 57.1 µM
# Chain of Cytochrome P450 2C19 (Homo sapiens) (P33261 whole entry, looked up): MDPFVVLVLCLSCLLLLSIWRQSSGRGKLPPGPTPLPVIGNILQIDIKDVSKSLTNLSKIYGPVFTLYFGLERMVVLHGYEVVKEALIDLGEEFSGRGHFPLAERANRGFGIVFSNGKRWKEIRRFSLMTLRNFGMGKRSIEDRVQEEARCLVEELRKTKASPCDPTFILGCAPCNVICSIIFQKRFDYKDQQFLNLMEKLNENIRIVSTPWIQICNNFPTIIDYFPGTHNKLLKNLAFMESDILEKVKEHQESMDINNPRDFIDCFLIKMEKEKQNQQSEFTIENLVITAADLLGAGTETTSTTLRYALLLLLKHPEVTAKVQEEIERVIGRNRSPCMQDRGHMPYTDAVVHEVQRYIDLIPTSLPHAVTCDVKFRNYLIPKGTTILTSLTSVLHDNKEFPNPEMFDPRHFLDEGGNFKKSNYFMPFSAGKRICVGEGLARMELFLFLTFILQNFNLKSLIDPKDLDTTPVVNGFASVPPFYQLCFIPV
# In short: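 In 50mM KPO4, the reaction held 5nM enzyme and KM-level (10uM) Luciferin-H EGE; it ran 60 min at 37C after NADPH regeneration and a 10 min compound preincubation. Luminescence values were scaled to 57uM ketoconazole as complete inhibition.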
# [18] = at 7.69 µM (top of the series) unless noted
# [19] = measured here: cell count channel max response
# [20] = measured here: lipid channel max response
compound,measurement,setting,value
COc1ncc2nc(-c3ccc(Cl)cc3)c(=O)n(-c3ccccc3)c2n1,Potency,[1],> 11.4 µM (inactive)
same,"activity change, negative = inhibition",[2]; [18],-12.8% (inactive)
same,Potency,[3],1.58 µM (active)
same,"activity change, negative = inhibition",[4],-0.099% (inactive)
same,"activity, negative = inhibition",[5]; [18],0.109% (inactive)
same,Potency,[6],> 9.22 µM (inactive)
same,Potency,[7],> 46 µM (inactive)
same,Potency,[8],inactive
same,Potency,[9],inactive
same,"activity change, negative = inhibition",[10]; at 57.5 µM (top of the series),-0.888% (inactive)
same,max response,[10]; [19],12%
same,max response,[10]; [20],16.2%
Cc1cccc(CNc2ccnc(-c3ccccc3CN(C)C)n2)c1,Potency,[1],11.5 µM (inactive)
same,"activity change, negative = inhibition",[2]; [18],-18% (inactive)
same,Potency,[3],3.16 µM (active)
same,"activity change, negative = inhibition",[4],-18.8% (inactive)
same,"activity, negative = inhibition",[5]; [18],-5.22% (inactive)
same,Potency,[7],> 46 µM (inactive)
same,Potency,[8],inactive
same,Potency,[11],inactive
same,Potency,[12],inactive
same,outcome,[13],inactive
same,"activity change, negative = inhibition",[10]; at 57.5 µM (top of the series),3.61% (inactive)
same,max response,[10]; [19],-8.06%
same,max response,[10]; [20],-5.18%
same,Potency,[14],inactive
COCCNc1nc(-c2cccc(OC)c2)nc2ccccc12,Potency,[1],> 11.4 µM (inactive)
same,"activity change, negative = inhibition",[2]; [18],-3.79% (inactive)
same,Potency,[3],0.2 µM (active)
same,"activity change, negative = inhibition",[4],0.846% (inactive)
same,"activity, negative = inhibition",[5]; [18],-13.7% (inactive)
same,Potency,[6],> 46 µM (inactive)
same,Potency,[7],> 46 µM (inactive)
same,Potency,[8],inactive
same,Potency,[15],5.01 µM (active)
same,Potency,[12],inactive
same,outcome,[13],inactive
same,"activity change, negative = inhibition",[10]; at 57.5 µM (top of the series),-5.01% (inactive)
same,max response,[10]; [19],5.13%
same,max response,[10]; [20],-0.48%
CN1[C@@H]2CC[C@H]1CC(OC(=O)[C@@H](O)c1ccccc1)C2 (stereo partly drawn),Potency,[1],> 11.4 µM (inactive)
same,"activity change, negative = inhibition",[2]; at 7.69 µM (top of the series),9.45% (inactive)
same,"activity change, negative = inhibition",[2]; at 17.2 µM (top of the series),-8.08% (inactive)
same,"activity change, negative = inhibition",[2]; at 38 µM (top of the series),-8.54% (inactive)
same,"activity, negative = inhibition",[5]; at 7.69 µM (top of the series),-3.56% (inactive)
same,"activity, negative = inhibition",[5]; at 17.2 µM (top of the series),8.85% (inactive)
same,Potency,[8],inactive
same,Potency,[9],inactive
same,"activity change, negative = inhibition",[10]; at 25.7 µM (top of the series),2.61% (inactive)
same,max response,[10]; [19],4.94%
same,max response,[10]; [20],8.69%
same,Potency,[14],inactive
same,"activity, negative = inhibition",[16]; parasite line A,-3.65% (inactive) and -0.465% (inactive)
same,"activity, negative = inhibition",[16]; parasite line B,7.89% (inactive) and -12.1% (inactive)
COCC(=O)N1CCC2(CCN(Cc3ccncc3)CC2)CC1,Potency,[1],> 11.4 µM (inactive)
same,"activity change, negative = inhibition",[2]; [18],5.27% (inactive)
same,Potency,[3],10 µM (active)
same,"activity change, negative = inhibition",[4],-6.67% (inactive)
same,"activity, negative = inhibition",[5]; [18],1.05% (inactive)
same,Potency,[7],> 46 µM (inactive)
same,Potency,[8],inactive
same,Potency,[9],inactive
same,Potency,[11],inactive
same,Potency,[17],0.0251 µM (active)
same,"activity change, negative = inhibition",[10]; at 57.5 µM (top of the series),3.65% (inactive)
same,max response,[10]; [19],13.5%
same,max response,[10]; [20],19.1%
Cc1cccc(CNc2nc(-c3ccoc3)nc3ccccc23)c1,Potency,[1],> 11.4 µM (inactive)
same,"activity change, negative = inhibition",[2]; [18],-0.544% (inactive)
same,Potency,[3],1.26 µM (active)
same,"activity change, negative = inhibition",[4],-3.51% (inactive)
same,"activity, negative = inhibition",[5]; [18],-10.1% (inactive)
same,Potency,[6],> 46 µM (inactive)
same,Potency,[7],> 46 µM (inactive)
same,Potency,[8],inactive
same,Potency,[15],6.31 µM (active)
same,Potency,[11],inactive
same,Potency,[17],7.94 µM (active)
same,Potency,[12],inactive
same,outcome,[13],inactive
same,"activity change, negative = inhibition",[10]; at 57.5 µM (top of the series),11.1% (inactive)
same,max response,[10]; [19],-24.1%
same,max response,[10]; [20],-2.26%
